Results: PubChem BioAssay (NCI)
This is part of a sample that, as a whole, favours compounds with a hit. Of some 79,000 tested, about 15% had one in any assay. Rule as the data show it: active = growth inhibition above about 70%; inactive = the rest.

Tests used:
[1] = NCI Yeast Anticancer Drug Screen. Data for the rad50 strain (AID 155);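 also: 0% = growth of vehicle-only cultures of the same strain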; conditions: S. cerevisiae rad50 strain growth inhibition; at 50.0 µM; active compounds read high
In short: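 A DNA repair-deficient yeast mutant serves as the test organism; compound-induced growth inhibition is calculated against vehicle-treated cells.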

[2] = NCI Yeast Anticancer Drug Screen. Data for the mec2-1 strain (AID 157); conditions: S. cerevisiae mec2-1 strain, at 50.0 µM, active compounds read high
In short: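 Readout is yeast growth inhibition, normalised to vehicle-treated controls, in the mec2-1 strain exposed to compound.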

[3] = NCI Yeast Anticancer Drug Screen. Data for the sgs1 mgt1 strain (AID 161);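 also: 0% = growth of cultures given vehicle only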; conditions: S. cerevisiae sgs1 mgt1 strain, at 50.0 µM, active compounds read high
In short: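 Growth of a repair-deficient yeast mutant was monitored after compound treatment and expressed as inhibition relative to vehicle-treated cultures.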

[4] = NCI Yeast Anticancer Drug Screen. Data for the cln2 rad14 strain (AID 165);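 also: 0% = growth equal to vehicle treated cultures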; conditions: S. cerevisiae cln2 rad14 strain, at 50.0 µM, active compounds read high
In short: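 Relative to vehicle controls, growth inhibition of compound-treated cln2 rad14 yeast was recorded.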

[5] = NCI Yeast Anticancer Drug Screen. Data for the bub3 strain (AID 167); conditions: S. cerevisiae bub3 mutant strain, at 50.0 µM, active compounds read high
In short: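 Inhibition values come from growth of compound-treated mutant yeast normalised to vehicle-treated controls.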

[6] = NCI Yeast Anticancer Drug Screen. Data for the mlh1 rad18 strain (AID 175); conditions: S. cerevisiae mlh1 rad18 strain growth inhibition; at 50.0 µM; active compounds read high
In short: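 Test agents were incubated with a yeast strain of defined genotype (DNA damage repair defect). Inhibition of growth was derived by comparison with vehicle-exposed cultures.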

Measured: growth inhibition

CCOC(=O)COc1cc(-c2ccccc2)nc2cc(F)ccc12
inactive: [1] 10.5% | [2] 7.95% | [3] 0.25% | [4] -18.4% | [5] -4.1% | [6] -25.9%

CCOc1cc2c(cc1O)C=C[C@@H]1[C@@H]2CC[C@]2(C)[C@@H](O)CC[C@@H]12
inactive: [1] 33.8% | [2] 2.15% | [3] 53.8% | [4] 26.7% | [5] 18.7% | [6] 25.7%

C=CC(COC(=O)C(C)(C)OC(C)=O)c1ccc(OC(=O)C(C)C)c(OC)c1 (stereo unspecified)
inactive: [1] -12.3% | [2] -2.75% | [3] 20.4% | [4] -12.3% | [5] -9% | [6] -76.1%

OCc1ccccc1OC1OC(CO)C(O)C(O)C1O (stereo unspecified)
inactive: [1] 18.5% | [2] 2.6% | [3] 16.4% | [4] -0.45% | [5] 21.6% | [6] -50.9%

O=C(O)COc1cc(-c2ccccc2F)nc2cc3c(cc12)OCO3
inactive: [1] 34.1% | [2] 22.5% | [3] 15.9% | [4] 7.9% | [5] -3.15% | [6] -18.1%

COc1cc2c(cc1-c1coc3cc(O)ccc3c1=O)OCO2
inactive: [1] -12.6% | [2] -24.3% | [3] -15.6% | [4] 11.2% | [5] -14.3% | [6] -42.6%

N#Cc1c(N)oc(-c2cccc([N+](=O)[O-])c2)c1C#N
inactive: [1] 24.6% | [2] 28.9% | [3] -19.9% | [4] 10.8% | [5] -6.3% | [6] -16.9%

CC(=N/N=C/c1ccccn1)/C(C)=N/N=C(C)/C(C)=N/N=C(C)/C(C)=N/N=C(C)/C(C)=N\N=C\c1ccccn1
inactive: [1] 24.1% | [2] 21.9% | [3] 4.05% | [4] 16.7% | [5] 8.15% | [6] -21.6%

O=C=NC(c1ccccc1)(c1ccccc1)c1ccccc1
inactive: [1] -4.25% | [2] -18.1% | [3] 1.65% | [4] 11.5% | [5] -5.5% | [6] 13.2%

CC/C(Cl)=N\OC(=O)Nc1ccc(OC)cc1
inactive: [1] -5.35% | [2] -16.1% | [3] -3.3% | [4] 2.6% | [5] 1.15% | [6] -68.8%

Cc1ccc(-c2noc(C)n2)cc1
inactive: [1] -12.9% | [2] 13.2% | [3] -2.75% | [4] -14.2% | [5] 4% | [6] 9.2%
